# Test results from PubChem BioAssay (NCI).
# Compounds without any hit were thinned out: in the full panel of roughly 83,000, 20% have a hit.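 Method: cells in 96-well plates; compound added at one concentration; 48 h incubation; percent growth measured; values under 10 scored active.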 Values without a mark were called inactive. Active and inactive are the calls of the source.
# Tested on: MDA-MB-468 breast
# Experiment: NCI-60 one-dose screen, 48 h (100 = growth as untreated, 0 = no growth, -100 = all killed)
# Details: 10 µM unless noted
row,Compound,growth
1,CCCNC(=O)c1ccc(S(N)(=O)=O)cc1,82.1%
2,C=CC(=O)Nc1cccc(Oc2nc(Nc3ccc(N4CCN(C)CC4)cc3)nc3ccsc23)c1,-69.1% (active)
3,Cn1ccnc1C(=O)/C=C/c1ccc(CC(=O)Nc2ccc(Br)cc2)cc1,0.947% (active)
4,Cc1nnc(-c2cc3c(ccc4ccccc43)oc2=O)c2cn(-c3ccc(Cl)cc3)nc12,96.4%
5,O=c1c2sc3ncc(Br)cc3c2ncn1-c1cccc(Cl)c1,89.8%
6,COc1cccc(-c2nc3sccn3c2-c2ccnc(NCCNS(=O)(=O)c3cccc(Cl)c3)c2)c1,42.4%
7,CCCCCSc1ccc2nc(NC(=O)OCCC)sc2c1,9.55% (active)
8,COc1cc(NC(C)CCCNC(=O)CCC(=O)NCCCNCCCCCCCCCCNCCCNC(=O)CCC(=O)NCCCC(C)Nc2cc(OC)cc3cccnc23)c2ncccc2c1 (configuration not stated),-0.701% [8 µM] (active)
9,COc1ccc(-c2nc3ccc(C)cc3c3c2c(=O)n(C)c(=O)n3C)cc1OC,100%
10,O=C(/C=C/c1ccc(Cl)c(Cl)c1)Nc1ncc(Cc2ccc(Cl)c(Cl)c2)s1,68.5%
11,FC(F)(F)c1[nH]ncc1-c1nc2c(N3CCCCC3)cc3[nH]ncc3c2c2c1CCCC2,-25.6% (active)
12,COc1ccc(-c2nc(SCCC(C)C)nc(N/N=C\c3cccc([N+](=O)[O-])c3)c2C#N)cc1,12.7%
13,Cc1cc(C)cc(Nc2cc(C)nc3nc(C(F)(F)F)nn23)c1,25.5%
14,CC1NC(=O)NC1CCCCCC(=O)O (configuration not stated),101%
15,CN1CCCC1=Nc1ccccc1,107%
16,C#CC(C)(O)c1ccc(Cl)cc1 (configuration not stated),94.5%
17,COc1ccc(C(=O)NC(=O)Nc2ccc3c(c2)NC(=O)/C3=C\c2[nH]c(C)c(CCC(=O)O)c2C)c(F)c1,59.7%
18,CC1=CNNc2c3ncnc-3ncn21,95.1%
19,CCOC(=O)c1ccccc1SC(C[N+](=O)[O-])c1ccccc1 (configuration not stated),63.7%
20,Cc1ccc(S(=O)(=O)N2CCc3ccc(O)c4c3C2Cc2cc(Cl)ccc2-4)cc1 (configuration not stated),53.9%
21,CCCCS(=O)(=O)Oc1ccc(-c2nc(C)c(C(=O)OCC)s2)cc1C=O,52.1%
22,O=C(O)c1ccc2c(c1)nc(Nc1cccc(Cl)c1)c1ccncc12,-36.1% (active)
23,O=S1(=O)NCCCN1CCNc1nccc(-c2c(-c3cccc(O)c3)nc3sccn23)n1,78.8%
24,COc1ccc(-c2nc(-c3nc4ccc(OC)cc4[nH]3)cc3c2[nH]c2ccccc23)cc1,59.6%
25,Cc1ccc2[nH]c(=O)c3c(c2c1)OC(N)=C(C#N)C31c2cc(Br)ccc2-c2ccc(Br)cc21,55.4%
26,COc1cc(OC)c(/C=C/S(=O)(=O)Cc2ccc(OC)c(NCC(=O)O)c2)c(OC)c1,-4.64% (active)
27,O=C1Nc2ccc(C(=O)O)cc2/C1=N/c1nnc(Sc2ccccc2)s1,105%
